From PubChem BioAssay
Potency and affinity values are given separately. Records with an inconclusive call do not appear. Calls of active or inactive are those of the source.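 The calls were made as follows, unless noted: active = fitted dose curve reaches 40% lysis signal rise at or below the highest valid concentration tested for that sample; inconclusive = flat fit between 30% and 70%, or poor curve fit; inactive = signal falls, stays flat within 30%, or no crossing.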

Tests used:
[1] = Cryptococcus neoformans growth inhibition, dose response, Alamar Blue, cherry-picks (AID 686998;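 active = falling signal with fitted half-maximal potency no higher than twice the top valid tested dose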)
[2] = inducers of Cryptococcus neoformans cell lysis, dose response, AK release luminescence, cherry-picks (AID 687000);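 also: luminescent detection of adenylate kinase leaking from lysed yeast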
[3] = HepG2 cell cytotoxicity, dose response, cytotoxicity control, cherry-picks, set 2 (AID 687002;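 active = a dose-response fit showing signal loss, with half-maximal concentration no higher than twice the top tested dose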)

Measured: outcome

CO[C@@H](CN(C)Cc1cc(F)ccc1F)[C@@H](C)CN([C@H](C)CO)S(=O)(=O)c1ccc(F)cc1
inactive: all assays above

CNC(=O)C[C@@H]1CC[C@@H]2[C@H](COC[C@H](O)CN2S(=O)(=O)c2cccc(Cl)c2)O1
inactive: all assays above

C[C@H](O)C#Cc1ccc([C@H]2[C@H](CO)N3CCCCN(CC4CCOCC4)C[C@@H]23)cc1
inactive: all assays above

C[C@H]1CN([C@@H](C)CO)C(=O)CCCn2nncc2CO[C@@H]1CN(C)Cc1cccc(C(F)(F)F)c1
inactive: all assays above

COCC(=O)Nc1ccc2c(c1)C(=O)N(C)C[C@@H](OC)[C@H](C)CN(Cc1ccccc1)[C@@H](C)CO2
inactive: all assays above
